The results in this text go back to the supplement of paper PMC13380429.

SMILES strings stand for the structures.

The assay deals with Vero E6 infected with SARS-CoV-2. Briefly: morphology score (similarity to uninfected cells); higher = more like uninfected cells. The following applies: 24 h.
As for `Cc1ccccc1-n1c(Cn2ncc3c(N)ncnc32)nc2cccc(C)c2c1=O` (10 µM), the morphology score was 0.373.
As for `O=C(COc1ccc(C(=O)c2ccccc2)cc1)NC1CCN(Cc2ccccc2)CC1` [adiporon] (10 µM), the morphology score is 0.0636.
Molecule `Nc1ccn([C@H]2C[C@H](O)[C@@H](CO)O2)c(=O)n1` [torcitabine] (10 µM) showed a morphology score of -0.00729.
The same measure for `CC(C)(C#N)c1cc(Cn2cncn2)cc(C(C)(C)C#N)c1` [anastrozole] (10 µM): -0.0389.
`C=CCNC(=O)c1cc([N+](=O)[O-])cc2c(=O)[nH]c(Nc3ccc(Cl)c(Cl)c3)nc12` (10 µM): the morphology score was -0.137.
The molecule `CC(C)Oc1ccc2c(=O)c3cc(C(=O)O)ccc3oc2c1` (10 µM) displayed a morphology score of 0.0971.
`Cc1cc(OCc2nnc(SC3CCCC3)n2-c2cccnc2)ccc1-c1ccc(S(C)(=O)=O)cc1` (0.833333 µM) registered a morphology score of 0.0612.
As for `CN(C)CCN1C(=O)c2cccc3cc(NC(N)=O)cc(c23)C1=O` [unbs-5162] (10 µM), the morphology score stood at 0.115.
Molecule `CC[N+](C)(CC)CCC[n+]1c(-c2ccccc2)c2cc(N)ccc2c2ccc(N)cc21` [propidium-iodide] (10 µM) showed a morphology score of 0.271.
In turn, `Cc1c(F)cc(C(=O)NC2CC2)cc1-c1c(F)cn2c(C(C)(C)C)nnc2c1F` (10 µM) gave a morphology score of -0.202.
For `Cc1cccc(-c2[nH]c(C(C)(C)C)nc2-c2ccc3nccnc3c2)n1` (10 µM), the morphology score was -0.0319.
On to `O=C(O)CCCCN(CCc1ccccc1OCc1ccc(CCc2ccccc2)cc1)Cc1ccc(C(=O)O)cc1` [cinaciguat] (10 µM), for which the morphology score was -0.0659.
The value for `C[C@H]1NCc2cc(-c3ccc4c(=O)c(C(=O)O)cn(C5CC5)c4c3OC(F)F)ccc21` [garenoxacin] (10 µM) was 0.0451; that for `CC(C)(C)c1ccc(C(=O)CCCN2CCC(OC(c3ccccc3)c3ccccc3)CC2)cc1` [ebastine] (10 µM) was 0.606.
For the molecule `O=c1oc2c(O)c(O)cc3c(=O)oc4c(O)c(O)cc1c4c23` [ellagic-acid] (10 µM), the morphology score is 0.105.
The molecule `CC(SC(=O)c1cccs1)C(=O)NCC(=O)O` (centres undefined) [stepronin] (10 µM) returned a morphology score of -0.0157.
On to `Cc1cccn2c(=O)c(-c3nnn[nH]3)cnc12` [pemirolast] (10 µM), for which the morphology score turned out to be 0.106.
As to `CCNC(=O)CC[C@H](N)C(=O)O` [L-theanine] (10 µM), the morphology score was 0.0421.
Turning to `NNCCc1ccccc1` [phenelzine] (10 µM), the morphology score came to 0.113.
In turn, `CCNC(=O)Nc1ccc(-c2nc3c(c(N4CCOC[C@@H]4C)n2)CCN(C2COC2)C3)cc1` (0.833333 µM) had a morphology score of 0.13.
For `FC(F)(F)c1cccc(C2=CCN(CCc3ccc4ccccc4c3)CC2)c1` [xaliproden] (10 µM), the morphology score is -0.0559.
In turn, `C[C@H](O)[C@H](O)[C@H]1CNc2nc(N)[nH]c(=O)c2N1` [sapropterin] (10 µM) displayed a morphology score of -0.0335.
In turn, `Cc1cc(Cn2nnc3c(-c4ccco4)nc(N)nc32)ccc1N` [vipadenant] (10 µM) came in with a morphology score of 0.0562.
The value for `O=c1[nH]ccc2cc(OC3CCNCC3)ccc12` (10 µM) was 0.27.
The same measure for `C/C=C1/[C@H](O[C@@H]2O[C@H](CO)[C@@H](O)[C@H](O)[C@H]2O)OC=C(C(=O)OC)[C@H]1CC(=O)OCCc1ccc(O)c(O)c1` [oleuropein] (10 µM): -0.0158; for `COc1ccccc1OCC(O)CO` (centres undefined) [guaifenesin] (10 µM): -0.044; for `O=C1O[C@H]([C@@H](O)CO)C(O)=C1O` (10 µM): 0.1.
`Cc1cc2c(OCC(CNC(C)(C)C)OC(=O)c3ccccc3)cccc2[nH]1` (centres undefined) [bopindolol] (10 µM): the morphology score worked out at 0.12.
On to `COc1ccc(Nc2ncnc3ccc(OC)cc23)cc1` (10 µM), for which the morphology score is -0.228.
Take `COc1ccc(-c2nc(C(=O)N3CCN(C)CC3)sc2-c2ccc(OC)cc2)cc1` (10 µM): the morphology score stood at 0.211.
Molecule `CC(C)(N)c1cc(C(=O)N[C@@H]2CCc3ccc(Oc4ccnc5c4CCC(=O)N5)cc3C2)cc(C(F)(F)F)c1` (0.833333 µM) gave a morphology score of 0.227.
In the case of `Cc1ccc(Sc2cncc3sc(C(N)=O)cc23)cc1` (10 µM), the morphology score was -0.153.
The value for `OC[C@H]1O[C@@H](Oc2ccc(O)cc2)[C@H](O)[C@@H](O)[C@@H]1O` [arbutin] (10 µM) was 0.104.
The value for `CC[C@H]1OC(=O)C[C@@H](O)[C@H](C)[C@@H](O[C@@H]2O[C@H](C)[C@@H](O[C@H]3C[C@@](C)(O)[C@@H](O)[C@H](C)O3)[C@H](N(C)C)[C@H]2O)[C@@H](CC=O)C[C@@H](C)C(=O)/C=C/C(C)=C/[C@@H]1CO[C@@H]1O[C@H](C)[C@@H](O)[C@@H](OC)[C@H]1OC` (0.833333 µM) was -0.000376.
